Screening results as filed in PubChem BioAssay.
12-LOX inh: ALOX12 (human) lipoxygenase inhibition; P18054; purified 12hLO, xylenol orange hydroperoxide absorbance; Potency, µM (highest dose often 108 µM), for inactives: at the top dose activity change, negative = inhibition, actives largely listed as inhibitors; actives 1.1% (n = 580,000); AID 1671190; note: potency is the fitted concentration of half-maximal effect
Target sequence (P18054 whole entry, looked up): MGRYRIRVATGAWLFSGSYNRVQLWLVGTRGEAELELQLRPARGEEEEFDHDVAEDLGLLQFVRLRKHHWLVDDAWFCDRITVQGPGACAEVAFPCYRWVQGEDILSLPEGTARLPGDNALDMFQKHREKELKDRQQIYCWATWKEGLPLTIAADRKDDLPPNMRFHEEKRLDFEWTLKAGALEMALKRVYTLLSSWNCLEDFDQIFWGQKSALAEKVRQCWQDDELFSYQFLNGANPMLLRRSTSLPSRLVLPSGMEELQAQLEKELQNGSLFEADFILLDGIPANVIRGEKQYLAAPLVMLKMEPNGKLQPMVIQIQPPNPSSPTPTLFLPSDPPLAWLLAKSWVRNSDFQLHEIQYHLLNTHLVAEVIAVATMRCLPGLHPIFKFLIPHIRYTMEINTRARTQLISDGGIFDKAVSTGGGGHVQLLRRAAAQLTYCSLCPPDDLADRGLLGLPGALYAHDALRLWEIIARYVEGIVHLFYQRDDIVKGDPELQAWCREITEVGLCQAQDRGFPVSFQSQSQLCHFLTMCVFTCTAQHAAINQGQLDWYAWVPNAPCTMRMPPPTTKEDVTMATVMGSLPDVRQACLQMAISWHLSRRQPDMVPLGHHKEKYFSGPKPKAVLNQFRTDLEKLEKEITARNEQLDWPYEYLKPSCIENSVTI
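Purified human 12hLO at 150 nM in 25 mM Hepes, 0.01% Triton X-100, pH 7.0, preincubated 15 min at room temperature with compound. Reaction started with 40 uM arachidonic acid, 30 min at room temperature. Hydroperoxide measured by Fe-xylenol orange, 573/405 nm absorbance ratio.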
TDP1 cell noCPT: qHTS for Inhibitors of human tyrosyl-DNA phosphodiesterase 1 (TDP1): qHTS in cells in absence of CPT | Potency, µM (titrated, usually from 46.2 µM), without a hit: top-dose activity change, negative = growth inhibition, usual class: inhibitors | actives 15% (n = 420,000) | AID 686978, 2013 | DT40 Tdp1-/- hTDP1 cells, no CPT, ATP luminescence, 48 h; note: potency is the fitted concentration of half-maximal effect; nearly all actives have a fitted effect of over 55% in size
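Luminescent ATP content (CellTiter-Glo) served as the growth readout. Knockout chicken DT40 cells expressing human TDP1 were exposed to compounds without camptothecin for a minimum 48 hr at 37 °C.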
HT1080 IDH1KD tx: kills HT-1080 cells with IDH1 knockdown | Potency, µM (titrated, usually from 46.1 µM), for inactives: top-dose activity, negative = toxicity, hits mostly cytotoxic | HT-1080 IDH1 knockdown viability, ATP luminescence, 48 h | actives 2% (n = 360,000) | AID 686971;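 note: potency is the fitted concentration of half-maximal effect; 0% = DMSO wells and -100% = cell-free medium wells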
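Cytotoxicity counter-line: IDH1KD HT-1080, 48 h, CellTiter-Glo. Curves classed by r2, magnitude and activity.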
HT1080NT lethal: kills 2HG-producing HT-1080-NT fibrosarcoma cells; HT-1080-NT fibrosarcoma viability, CellTiter-Glo ATP luminescence, 48 h; Potency, µM (highest dose often 46.1 µM), inactives show at the top dose activity, negative = less viability, usual class: cytotoxic; actives 1.6% (n = 360,000);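 note: NT is the 2HG producing partner of a matched IDH1 knockdown line; potency is the fitted concentration of half-maximal effect; 0% = DMSO-treated cells and -100% = media-only wells without cells; nearly all actives have a fitted effect of over 55% in size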
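HT-1080-NT; 750 cells/well; 5% FBS RPMI; 48 h compound, 37 degrees C; CellTiter-Glo luminescence; curve fitting and curve-class assignment.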
IL-1B inflam inh: inhibitors of inflammasome signaling (IL-1 beta secretion); AID 743279; activity change, % at 57.5 µM; actives 4.7% (n = 360,000); THP-1 LPS/ATP IL-1B secretion, AlphaLISA, 16 h; stronger effect = lower value; in the data active = activity change below about -50%; inconclusive = mostly about -30% to -49%
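Secreted IL-1B measured by AlphaLISA bead assay after 16 h compound exposure of THP-1 cells; compounds (final up to 57.5 uM) added 1 h before LPS (250 ng/mL) and ATP (1.25 mM) stimulation; lower signal means less secretion.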
TDP1 cell CPT: DT40-hTDP1 cell growth loss with CPT; Potency, µM (highest dose often 46.2 µM), inactives show at the top dose activity change, negative = growth inhibition, most hits filed as inhibitors; chicken DT40 Tdp1-/-;hTDP1 cells + 20 nM CPT, ATP luminescence, 48 h; actives 12% (n = 420,000); note: potency is the fitted concentration of half-maximal effect; nearly all actives have a fitted effect of over 55% in size
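Chicken DT40 Tdp1-/- cells stably complemented with human TDP1 were seeded at 400 cells/well in medium containing 20 nM camptothecin, exposed to pin-transferred compounds, and grown at 37 °C for at least 48 hr. Viability was read as ATP luminescence.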
* = called active by the depositor; [ ] = dose if it differs, or a comment. This is one part of a sample in which hits are shown more often than they occur. Unless noted, calls come from the whole dose curve; as a rule, active = well fitted curve in the direction sought with a large enough effect; inconclusive = small, poorly fitted or top-dose-only effect, or another doubt; inactive = no such curve, though single readings can be large; an effect the other way counts as inactive or inconclusive. Unless noted, % is set by controls: 0 for no effect and ±100 for the full control effect.

N#Cc1ccc(C(=O)N2CC(C(=O)NCCc3ccncc3)C3(CCOCC3)C2)cc1 (configuration not stated) was read as 12-LOX inh 48%.
Screening O=C(Nc1ccc(NS(=O)(=O)c2ccccc2)cc1)c1ccc(Cl)cc1 returned 12-LOX inh -27%, TDP1 cell noCPT -12%, HT1080 IDH1KD tx -11%, HT1080NT lethal -4%, IL-1B inflam inh 1 and TDP1 cell CPT -21%.
Screening COc1cc(NC(=O)N2c3ccccc3CC2c2nc(C3CC3)no2)cc(OC)c1 (configuration not stated) returned 12-LOX inh -15%.
`Cc1ccnc2c1ccc1ccccc12` gave 12-LOX inh 0%, TDP1 cell noCPT 9%, HT1080 IDH1KD tx 1%, HT1080NT lethal 1%, IL-1B inflam inh -26 and TDP1 cell CPT -4%.
NC(=O)c1ccc(NC(=O)CSc2nc3ncccc3[nH]2)cc1 was read as 12-LOX inh -22%.
`Cc1ccc2[nH]c(C)c(CC(=O)NCC(F)(F)F)c2c1` gave 12-LOX inh 13%.
O=C(NCC(c1ccc2c(c1)OCO2)N1CCN(c2ccccc2)CC1)c1ccccc1 (configuration not stated) was read as 12-LOX inh -17%, TDP1 cell noCPT 10µM* and TDP1 cell CPT 13µM*.
For CC(C)C/C(=N\NC(=O)C1CC1c1ccccc1)c1ccccc1 (configuration not stated) the results were 12-LOX inh 10%.
For O[C@@H]1C[C@@H](c2nc(-c3ccc(OC(F)(F)F)cc3)no2)N(C2CCOCC2)C1 the results were 12-LOX inh 33%[176 µM].
Screening CCOc1cccc(C2C=C(c3ccc4c(c3)OCO4)NC(c3ccc(F)cc3)N2)c1O (configuration not stated) returned TDP1 cell noCPT 13µM* and TDP1 cell CPT 14µM*.
For Cc1ccc(C(C)C)c(OCC(O)Cn2cnc3c2c(=O)n(C)c(=O)n3C)c1 (configuration not stated) the results were 12-LOX inh 20%.
Screening COc1ccc(CNCC(=O)Nc2cc(C)nn2-c2nc(C)cc(C)n2)cc1OC returned 12-LOX inh -6%, TDP1 cell noCPT 8.2µM*, HT1080 IDH1KD tx -8%, HT1080NT lethal -4%, IL-1B inflam inh -4 and TDP1 cell CPT 9.2µM*.
Screening COc1ccc(C(C)n2c(C)c3c(C)nnc(C)c3c2C)cc1 (configuration not stated) returned 12-LOX inh 37%, TDP1 cell noCPT 23µM*, HT1080 IDH1KD tx -11%, HT1080NT lethal 1%, IL-1B inflam inh -5 and TDP1 cell CPT 15µM*.
Screening Cc1sc2nc(SCc3ccccc3)n(Cc3ccco3)c(=O)c2c1C returned 12-LOX inh 2%, TDP1 cell noCPT -23%, HT1080 IDH1KD tx 8%, HT1080NT lethal -2%, IL-1B inflam inh 18 and TDP1 cell CPT -2%.
Cc1nn(Cc2ccc(C(=O)NC(C)(C)C)o2)c(C)c1Br was read as 12-LOX inh -29%, TDP1 cell noCPT 12µM*, HT1080 IDH1KD tx -14%, HT1080NT lethal -10%, IL-1B inflam inh -20 and TDP1 cell CPT 23µM*.
Screening Cn1c(=O)c2c(nc(CN3CCN(Cc4ccccc4)CC3)n2CC(N)=O)n(C)c1=O returned 12-LOX inh -22%.
For CC(=O)C1=C(C)N(Cc2ccccc2)C(=O)N[C@H]1c1cccc(C(F)(F)F)c1 the results were 12-LOX inh -12%, TDP1 cell noCPT inconclusive, HT1080 IDH1KD tx -10%, HT1080NT lethal -4%, IL-1B inflam inh 9 and TDP1 cell CPT inconclusive.
Screening COc1cccc(/C=C/c2nc3ccccc3c(=O)n2-c2ccc(C)c(C)c2)c1OC returned 12-LOX inh 6%, TDP1 cell noCPT 8.2µM* and TDP1 cell CPT 10µM*.
For O=C(NC(c1ccccc1)c1ccc(Br)cc1)C(c1ccccc1)C1CCCC1 (configuration not stated) the results were 12-LOX inh 2%.
For CCOP(=O)(OCC)c1nc(-c2cccc([N+](=O)[O-])c2)oc1N1CCCCC1 the results were 12-LOX inh 0%, TDP1 cell noCPT 21µM*, HT1080 IDH1KD tx 0%, HT1080NT lethal -1%, IL-1B inflam inh 0 and TDP1 cell CPT inconclusive.
For CCOC(=O)C1=C(CSc2nc(-c3ccncc3)ccc2C#N)OC(N)=C(C#N)C1c1ccc(OC)cc1 (configuration not stated) the results were 12-LOX inh 0%, TDP1 cell noCPT 16µM*, HT1080 IDH1KD tx 9%, HT1080NT lethal 1%, IL-1B inflam inh -29 and TDP1 cell CPT inconclusive.
COc1ccc(/C=C/c2ccc(=O)n(Cc3ccccc3)n2)cc1 was read as 12-LOX inh inconclusive, TDP1 cell noCPT inconclusive, HT1080 IDH1KD tx inconclusive, HT1080NT lethal -16%, IL-1B inflam inh -156* and TDP1 cell CPT inconclusive.
CC(C)(C)c1nc2cc(Cl)c([N+](=O)[O-])cc2o1 was read as 12-LOX inh 1%, TDP1 cell noCPT 23µM*, HT1080 IDH1KD tx inconclusive, HT1080NT lethal -28%, IL-1B inflam inh inconclusive and TDP1 cell CPT inconclusive.
Screening COC(=O)c1cccc(COC(=O)C2Cc3ccccc3C(=O)O2)c1 (configuration not stated) returned 12-LOX inh 4%.
Screening CCc1ccc(/C=C2/SC(N3CCOCC3)=NC2=O)cc1 returned 12-LOX inh inconclusive, TDP1 cell noCPT inconclusive, HT1080 IDH1KD tx 7%, HT1080NT lethal 11%, IL-1B inflam inh -50* and TDP1 cell CPT 4%.
CCc1ccc(NC(=O)CSc2nc(-c3cccc(OC)c3)nc3c2Cc2c(CO)cnc(C)c2O3)cc1 was read as 12-LOX inh -4%, TDP1 cell noCPT 7.3µM* and TDP1 cell CPT 6.5µM*.
